Measured values published in the supplement of paper PMC3334620.
In all, about 33,000 sequences were measured (“E-score (-0.5 to 0.5)”: median about -0.015, highest 2% from about 0.3 on). The sample as a whole holds a higher share of the highest values than the screen did.

target: T1, Abf1 (UniProt P14164); assay: PBM E-score (8-mer binding enrichment) (E-score (-0.5 to 0.5)); higher = stronger / more preferred TF binding; details: protein concentration: 200 nM; construct: GST-full length
T1 sequence: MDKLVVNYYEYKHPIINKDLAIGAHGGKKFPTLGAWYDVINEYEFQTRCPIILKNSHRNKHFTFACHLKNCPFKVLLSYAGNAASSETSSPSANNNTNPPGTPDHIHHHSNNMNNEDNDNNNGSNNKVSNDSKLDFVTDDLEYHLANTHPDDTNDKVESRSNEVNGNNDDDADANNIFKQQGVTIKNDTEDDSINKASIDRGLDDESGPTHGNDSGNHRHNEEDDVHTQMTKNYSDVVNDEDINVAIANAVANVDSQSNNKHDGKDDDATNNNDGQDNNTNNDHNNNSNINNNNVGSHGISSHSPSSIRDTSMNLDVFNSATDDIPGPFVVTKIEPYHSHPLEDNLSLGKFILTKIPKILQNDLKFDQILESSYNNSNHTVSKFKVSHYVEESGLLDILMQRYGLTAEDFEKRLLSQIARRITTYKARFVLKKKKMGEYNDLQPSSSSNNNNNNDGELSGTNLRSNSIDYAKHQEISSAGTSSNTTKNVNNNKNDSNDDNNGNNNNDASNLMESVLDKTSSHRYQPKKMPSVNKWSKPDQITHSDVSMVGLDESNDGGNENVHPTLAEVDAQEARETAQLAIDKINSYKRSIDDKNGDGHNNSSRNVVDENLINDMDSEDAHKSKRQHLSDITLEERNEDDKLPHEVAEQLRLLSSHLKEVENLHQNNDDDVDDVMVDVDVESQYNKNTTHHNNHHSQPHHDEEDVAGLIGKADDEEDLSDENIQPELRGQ
How it was run: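 Masliner-normalised scans of fluorescent anti-GST signal were the basis for scoring. That signal came from GST-tagged yeast transcription factors applied at about 100-200 nM to double-stranded universal all-10-mer Agilent arrays on fresh or once-stripped slides. Each ungapped eight-base word, pooled with its reverse complement, received an E-score from the Universal PBM Analysis Suite.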

Row | Sequence | PBM E-score
1 | CGAATGGA | 0.0823
2 | GATGTCCC | 0.209
3 | CGACGTGA | 0.297
4 | ACACGGCA | 0.294
5 | GTCACTTA | 0.355
6 | CGTATAAA | 0.417
7 | ATCATTCA | 0.278
8 | CCTTTTAA | 0.0637
9 | AATGACTA | 0.222
10 | CACGAACC | 0.185
11 | GCGTCGTA | 0.418
12 | CGCGTACG | 0.271
13 | CTTATGTC | 0.00318
14 | TCATATCA | 0.315
15 | GCGTATCA | 0.109
16 | TATACGGA | 0.164
17 | ACATCACG | 0.231
18 | CTGACACC | -0.0573
19 | TGTTCGAA | -0.0208
20 | CAACGATC | 0.103
21 | TGGGATAA | -0.0897
22 | GAATGACC | 0.0136
23 | GAATGAGC | 0.051
24 | CCAGCCAC | -0.0544
25 | CGACAAAA | 0.241
26 | CGTCGTTA | 0.257

Row | Sequence | PBM E-score
27 | CCCACGAG | 0.0399
28 | AACAGCCC | -0.373
29 | CGACGGCG | 0.171
30 | CGCGTGAC | 0.303
31 | ATTAACCC | -0.086
32 | ACATCTAA | -0.0374
33 | AGCACGGC | 0.0922
34 | AACACCAC | 0.00166
35 | CGAACCAA | 0.0494
36 | GATGGAGA | -0.00795
37 | CTCGAATC | -0.0489
38 | AGTGAGCG | 0.24
39 | ACCGTATA | 0.384
40 | CCCTCGGA | 0.00175
41 | ACGTACGT | 0.335
42 | AATATCAG | 0.119
43 | AAATCACA | 0.0176
44 | ATCATAAG | 0.105
45 | ACGAAACA | 0.245
46 | GGACGAGA | 0.145
47 | AATCGCGA | 0.176
48 | CGTTCGGC | 0.0205
49 | GTTCGTGA | 0.254
50 | TACCAAAA | 0.0276
51 | CATTAGGC | 0.0172
52 | CAGTGATC | 0.366

Row | Sequence | PBM E-score
53 | ATACACGA | 0.179
54 | AACGTACG | 0.222
55 | GCACGAGA | 0.178
56 | AAATATCC | 0.0659
57 | GAGCCTGA | -0.165
58 | AATGATGA | 0.282
59 | TCATATGA | 0.101
60 | TGGTATAA | 0.0711
61 | CCGTACCA | 0.303
62 | CGTTTATC | 0.297
63 | CCCGTGCG | 0.054
64 | CCGTAAGC | 0.0521
65 | CTCATCAC | 0.217
66 | TCTCATCA | 0.145
67 | GGGACATA | -0.00523
68 | GCGAGAAC | -0.095
69 | AAGCCACG | 0.124
70 | ATGATAAC | 0.339
71 | GGCGGAGA | -0.00874
72 | ATCGTATC | 0.242
73 | AGCCGTTC | -0.0626
74 | ATTGACAA | 0.0759
75 | AACGACGT | 0.19
76 | TCGTGCAA | 0.361
77 | TGTACCAA | 0.0776
78 | GAGTAAAC | -0.0509

Row | Sequence | PBM E-score
79 | CTATACGA | 0.327
80 | CGTACGGC | 0.396
81 | GATATCAA | 0.207
82 | GAGATCAA | 0.109
83 | ACACTGGG | -0.134
84 | CGCCGTTA | 0.14
85 | ACAATGAC | 0.107
86 | ATAAGTGC | 0.0214
87 | CATGACAC | 0.218
88 | TACGGCGA | 0.313
89 | CAGACCTC | 0.00051
90 | TATTATAA | 0.121
91 | GATCCAAA | 0.111
92 | GGGTCTAA | -0.112
93 | ACGATCGC | 0.265
94 | ATCGTAAA | 0.234
95 | AATGATGC | 0.196
96 | TAGTACGA | 0.287
97 | TAATTGGA | 0.141
98 | AAATGATC | 0.228
99 | GATCGCCA | 0.165
100 | ATGGTTTC | -0.0221
101 | CTATCACA | 0.199
102 | AGATGATA | 0.364
103 | ACGAAACT | 0.336
104 | CCGATACG | 0.121
